What all share (assay): protein-binding microarray (PBM); PBM: ~300 nM protein, 6 mM HEPES pH 7.8, 80 mM KCl, 0.5 mM EDTA, 0.5 mM EGTA, 6% glycerol, 35 ng/ul poly-dIdC, 1% milk, 1 h, room temperature; Ap Aiptasia and Nv Nematostella (sea anemones) / Co Capsaspora / Aq Amphimedon (sponge) / Dm Drosophila / Hu human; RHD is the Rel homology domain; high values mean tight binding
Common to all, as to settings: dsDNA, one strand shown

One assay deals with T1, GST-Ap-NF-kB RHD (Exaiptasia pallida (Aiptasia), UniProt A0A913YAJ5 2-422).
T1 sequence: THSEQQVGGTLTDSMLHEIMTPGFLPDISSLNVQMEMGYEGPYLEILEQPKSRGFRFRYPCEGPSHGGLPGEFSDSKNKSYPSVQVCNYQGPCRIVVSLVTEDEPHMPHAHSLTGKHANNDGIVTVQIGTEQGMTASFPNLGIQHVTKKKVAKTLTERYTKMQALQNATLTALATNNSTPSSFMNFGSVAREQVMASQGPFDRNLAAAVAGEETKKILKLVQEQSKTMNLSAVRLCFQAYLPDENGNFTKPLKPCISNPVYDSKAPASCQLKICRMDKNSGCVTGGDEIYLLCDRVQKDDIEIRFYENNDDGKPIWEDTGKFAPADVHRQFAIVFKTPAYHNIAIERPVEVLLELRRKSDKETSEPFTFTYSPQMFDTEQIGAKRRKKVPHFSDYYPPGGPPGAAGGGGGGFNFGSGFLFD

The target of assay [1] is T2, GST-Nv-NF-kB (Cys allele) (Nematostella vectensis, UniProt E5G601 2-411).
T2 sequence: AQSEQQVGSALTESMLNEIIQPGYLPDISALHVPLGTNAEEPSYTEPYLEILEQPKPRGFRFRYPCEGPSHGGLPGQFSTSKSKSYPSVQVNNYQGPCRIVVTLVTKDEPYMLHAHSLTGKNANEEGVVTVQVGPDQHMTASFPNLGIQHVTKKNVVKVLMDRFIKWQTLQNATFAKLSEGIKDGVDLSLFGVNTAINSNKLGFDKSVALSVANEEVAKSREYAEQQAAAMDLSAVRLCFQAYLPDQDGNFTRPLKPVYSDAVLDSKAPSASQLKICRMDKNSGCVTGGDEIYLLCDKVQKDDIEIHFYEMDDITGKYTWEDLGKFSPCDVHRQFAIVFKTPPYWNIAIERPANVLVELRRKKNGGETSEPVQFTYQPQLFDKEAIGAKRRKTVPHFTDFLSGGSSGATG

The target in assay [2] is T3, GST-Nv-NF-kB (Ser allele) (Nematostella vectensis, UniProt A7UNT2 2-411).
T3 sequence: T2 sequence with Q21R, C66S, S207N, E215Q, V217A, E225K, A268E, D399E

The target of the next assay is T4, GST-Co-NF-kB (Capsaspora owczarzaki, UniProt F1ARL5 200-546).
T4 sequence: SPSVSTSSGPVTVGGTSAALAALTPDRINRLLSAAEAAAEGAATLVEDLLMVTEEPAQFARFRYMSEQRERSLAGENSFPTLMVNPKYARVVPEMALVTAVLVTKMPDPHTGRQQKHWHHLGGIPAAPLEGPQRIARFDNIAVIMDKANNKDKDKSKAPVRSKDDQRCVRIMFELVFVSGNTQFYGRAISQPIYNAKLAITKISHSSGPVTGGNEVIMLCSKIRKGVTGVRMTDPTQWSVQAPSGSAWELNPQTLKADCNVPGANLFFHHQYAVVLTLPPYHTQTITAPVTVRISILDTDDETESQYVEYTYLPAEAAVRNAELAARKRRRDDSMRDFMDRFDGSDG

A further assay deals with T5, GST-Dm-Relish (Drosophila melanogaster, UniProt Q94527 99-473).
T5 sequence: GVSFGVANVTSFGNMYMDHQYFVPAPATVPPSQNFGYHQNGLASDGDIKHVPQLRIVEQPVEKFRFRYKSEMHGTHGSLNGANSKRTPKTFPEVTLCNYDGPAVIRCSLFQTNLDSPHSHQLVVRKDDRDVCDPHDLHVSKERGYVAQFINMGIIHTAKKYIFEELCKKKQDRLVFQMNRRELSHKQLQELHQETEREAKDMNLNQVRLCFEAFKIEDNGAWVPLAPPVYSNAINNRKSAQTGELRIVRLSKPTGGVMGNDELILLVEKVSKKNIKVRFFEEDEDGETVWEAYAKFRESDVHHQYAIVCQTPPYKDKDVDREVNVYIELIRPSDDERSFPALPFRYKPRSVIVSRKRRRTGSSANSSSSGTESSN

For another assay, the target named is T6, GST-Aq-NF-kB (Amphimedon queenslandica, UniProt A9Y5G7 2-389).
T6 sequence: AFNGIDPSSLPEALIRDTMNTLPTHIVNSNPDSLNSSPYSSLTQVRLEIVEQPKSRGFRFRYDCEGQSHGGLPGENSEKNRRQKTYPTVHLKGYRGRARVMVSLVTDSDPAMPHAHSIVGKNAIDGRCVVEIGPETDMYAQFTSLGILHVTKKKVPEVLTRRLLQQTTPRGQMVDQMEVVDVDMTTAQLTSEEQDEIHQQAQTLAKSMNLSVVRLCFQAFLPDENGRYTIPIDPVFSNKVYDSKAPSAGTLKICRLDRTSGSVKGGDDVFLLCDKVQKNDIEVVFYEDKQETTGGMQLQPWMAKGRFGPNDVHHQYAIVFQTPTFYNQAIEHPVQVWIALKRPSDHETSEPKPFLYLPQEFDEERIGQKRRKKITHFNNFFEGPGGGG

The target in the next assay is GST-Hu-p50 (Homo sapiens, UniProt P19838 7-356).

Changes are numbered by the printed parent chain.

Sequence of GST-Hu-p50 (P19838 7-356): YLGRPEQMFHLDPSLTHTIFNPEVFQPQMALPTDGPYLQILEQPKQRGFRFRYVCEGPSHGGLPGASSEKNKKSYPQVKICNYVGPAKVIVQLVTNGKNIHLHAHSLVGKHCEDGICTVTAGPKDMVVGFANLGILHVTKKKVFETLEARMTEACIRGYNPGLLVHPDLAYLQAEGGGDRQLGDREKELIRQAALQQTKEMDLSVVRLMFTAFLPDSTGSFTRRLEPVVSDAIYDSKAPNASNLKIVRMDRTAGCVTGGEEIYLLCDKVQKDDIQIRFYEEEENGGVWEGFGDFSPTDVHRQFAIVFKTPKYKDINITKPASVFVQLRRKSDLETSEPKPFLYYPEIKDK

In the case of “CCGATTAACATCAGGAGGTCCCCTGATGTTAATCGGGTCTTGATTCGCTTGACGCTGCTG”, the binding signal in the assay with GST-Ap-NF-kB RHD came to 5.22 z-score; in assay [1], 3.71 z-score; in assay [2], 2.14 z-score; with GST-Co-NF-kB, 1.57 z-score; in the assay with GST-Dm-Relish, 4.16 z-score; with GST-Aq-NF-kB it was 5.29 z-score. The sequence also came in with a binding signal with GST-Hu-p50 of 3.18 z-score.

As to “CCGATTAACATCAACAATTTCCCTGATGTTAATCGGGTCTTGATTCGCTTGACGCTGCTG”, the binding signal with GST-Ap-NF-kB RHD was 3.9 z-score; in assay [1], 5.04 z-score; in assay [2], 6.92 z-score; in the assay with GST-Co-NF-kB, 4.63 z-score; with GST-Dm-Relish it was 2.52 z-score; with GST-Aq-NF-kB, 4.15 z-score. Also, in the assay with GST-Hu-p50, the binding signal was determined as 4.08 z-score.

On to “CCGATTAACATCAGGGGATGAACTGATGTTAATCGGGTCTTGATTCGCTTGACGCTGCTG”, for which the binding signal in the assay with GST-Ap-NF-kB RHD worked out at 2.44 z-score; in assay [1] it was 3.65 z-score; in assay [2] it was 4.24 z-score; in the assay with GST-Co-NF-kB, 3.23 z-score; in the assay with GST-Dm-Relish, 7.62 z-score; with GST-Aq-NF-kB, 3.73 z-score. In the assay with GST-Hu-p50, this sequence displayed a binding signal of 2.94 z-score.

For the sequence “CCGATTAACATCAGGGAAACCCCTGATGTTAATCGGGTCTTGATTCGCTTGACGCTGCTG”, the binding signal with GST-Ap-NF-kB RHD is 10.6 z-score; in assay [1] it was 11.4 z-score; in assay [2] it was 9.7 z-score; with GST-Co-NF-kB, 5.51 z-score; with GST-Dm-Relish it was 9.95 z-score; with GST-Aq-NF-kB, 10 z-score. In the assay with GST-Hu-p50, the binding signal came to 6.82 z-score.

“CCGATTAACATCAGGGGAAGTAATGATGTTAATCGGGTCTTGATTCGCTTGACGCTGCTG”: the binding signal came to 4.58 z-score with GST-Ap-NF-kB RHD; 6.3 z-score in assay [1]; 7.78 z-score in assay [2]; 5.87 z-score with GST-Co-NF-kB; 6.8 z-score with GST-Dm-Relish; 4.63 z-score with GST-Aq-NF-kB. Besides, the binding signal with GST-Hu-p50 came out at 5.36 z-score.

Regarding “CCGATTAACATCAATTTCCCCCATGATGTTAATCGGGTCTTGATTCGCTTGACGCTGCTG”, the binding signal in the assay with GST-Ap-NF-kB RHD was found to be 7.52 z-score; in assay [1], 7.6 z-score; in assay [2], 8.86 z-score; with GST-Co-NF-kB, 10.7 z-score; with GST-Dm-Relish, 4.97 z-score; in the assay with GST-Aq-NF-kB, 6.34 z-score. In addition, the binding signal with GST-Hu-p50 stood at 6.86 z-score.

Consider “CCGATTAACATCAAACTCCCCCTTGATGTTAATCGGGTCTTGATTCGCTTGACGCTGCTG”, for which the binding signal in the assay with GST-Ap-NF-kB RHD is 8.05 z-score; in assay [1], 6.74 z-score; in assay [2], 8.38 z-score; with GST-Co-NF-kB, 6.26 z-score; with GST-Dm-Relish, 6.54 z-score; with GST-Aq-NF-kB, 6.59 z-score. In the assay with GST-Hu-p50, this sequence returned a binding signal of 7.29 z-score.

“CCGATTAACATCAAGCATTCCCCTGATGTTAATCGGGTCTTGATTCGCTTGACGCTGCTG”: the binding signal was determined as 6.61 z-score in the assay with GST-Ap-NF-kB RHD; 7.73 z-score in assay [1]; 8.37 z-score in assay [2]; 5.48 z-score with GST-Co-NF-kB; 4.42 z-score in the assay with GST-Dm-Relish; 5.38 z-score with GST-Aq-NF-kB. Further, the binding signal in the assay with GST-Hu-p50 came out at 5.38 z-score.

As for “CCGATTAACATCAGGGGGAATACTGATGTTAATCGGGTCTTGATTCGCTTGACGCTGCTG”, the binding signal with GST-Ap-NF-kB RHD was 8.15 z-score; in assay [1] it was 8.32 z-score; in assay [2], 8.65 z-score; with GST-Co-NF-kB it was 9.18 z-score; in the assay with GST-Dm-Relish, 7.69 z-score; in the assay with GST-Aq-NF-kB, 6.87 z-score. The same sequence returned a binding signal with GST-Hu-p50 of 6.83 z-score.

Take “CCGATTAACATCAGGGGGTTTGATGATGTTAATCGGGTCTTGATTCGCTTGACGCTGCTG”: the binding signal with GST-Ap-NF-kB RHD came out at 6.11 z-score; in assay [1], 4.29 z-score; in assay [2] it was 6.14 z-score; with GST-Co-NF-kB, 1.61 z-score; with GST-Dm-Relish, 5.81 z-score; in the assay with GST-Aq-NF-kB it was 4.09 z-score. Besides, the binding signal with GST-Hu-p50 turned out to be 6.03 z-score.

Take “CCGATTAACATCACGGGGATTTATGATGTTAATCGGGTCTTGATTCGCTTGACGCTGCTG”: the binding signal in the assay with GST-Ap-NF-kB RHD was determined as 7.32 z-score; in assay [1], 7.95 z-score; in assay [2], 8.97 z-score; in the assay with GST-Co-NF-kB, 4.67 z-score; with GST-Dm-Relish, 8.32 z-score; with GST-Aq-NF-kB, 5.47 z-score. The binding signal with GST-Hu-p50 is 6.63 z-score.

Turning to “CCGATTAACATCAAGAATTCCCCTGATGTTAATCGGGTCTTGATTCGCTTGACGCTGCTG”, the binding signal in the assay with GST-Ap-NF-kB RHD was determined as 9.76 z-score; in assay [1], 11.7 z-score; in assay [2] it was 12.3 z-score; in the assay with GST-Co-NF-kB, 7.33 z-score; in the assay with GST-Dm-Relish, 8.81 z-score; in the assay with GST-Aq-NF-kB, 8.32 z-score. Besides, the binding signal with GST-Hu-p50 turned out to be 7.54 z-score.

The record behind these values is publication PMC5700166.
